Assay results from PubChem BioAssay.

Molecular target: Alpha-bungarotoxin (Bungarus multicinctus) (UniProt P60615)
Assay: alpha-bungarotoxin binders on microarray, profiling panel, artefact control for SMM control protein annotation, biochemical, small-molecule microarray, Alexa647 label, 635/667 nm fluorescence (AID 1117)
Conditions: alpha-BTX-A647 binding fluorescence, higher = more signal

Chain of Alpha-bungarotoxin (Bungarus multicinctus) (P60615 whole entry, looked up): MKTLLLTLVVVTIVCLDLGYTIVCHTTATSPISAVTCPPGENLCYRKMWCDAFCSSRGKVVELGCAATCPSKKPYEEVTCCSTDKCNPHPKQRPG

In order of rising composite z-score:
1. COC(=O)CCCCCCC(=O)Nc1ccc(NC(=O)CCCC[P+](c2ccccc2)(c2ccccc2)c2ccccc2)cc1  -0.573
2. CC(CO)N1C(=O)[C@@H]2[C@H]3C(=O)OCC=C[C@H]3OC23C=CCN(CCN2CCOCC2)C(=O)[C@@H]13 (stereo partly specified)  -0.245
3. COC(=O)[C@@]1(Cc2ccc(F)cc2)[C@H]2c3cc(C(=O)N4CCCC4)n(CCc4ccc(O)c(O)c4)c3C[C@H]2CN1C(=O)c1ccccc1  -0.125
4. C[C@@H]1NC(=O)[C@@]23C(=O)N[C@@H](Cc4ccccc4)C2[C@H](C)[C@@]2(C)O[C@H]2C3/C=C/C/C=C\CNC(=O)[C@@H]2CCCN2C1=O (stereo partly specified)  -0.123
5. COc1ccc([Si](C)(C)[C@H]2[C@H](CCn3cc([C@H](O)c4ccccc4)nn3)O[C@@]3(C(=O)N(Cc4ccc(N5C(=O)c6cccc7cccc5c67)cc4)c4ccccc43)[C@@H]2C)cc1  0.0628
6. COC(=O)[C@@]1(Cc2ccccc2)[C@H]2c3cc(C(=O)N(C)C)n(Cc4c(CO)[nH]cc(C)c4=O)c3C[C@H]2CN1C(=O)c1ccccc1  0.218
7. O=C1C2C=CC(C(O)c3ccc(Br)cc3)N(Nc3ccccc3F)C2C(=O)N1c1ccccc1 (stereo unspecified)  0.225
8. CCOC(=O)C[C@H]1[C@H](OC(=O)c2cc3ccccc3oc2=O)[C@@H](NC(=O)c2ccc(-c3ccccc3)cc2)c2cc(OCCCO)ccc2N1C(=O)c1ccc2ccccc2n1  0.422
9. C=C(COC)C(=O)CC[C@@H](OC(=O)c1cccnc1)c1ccc(OCCO)cc1  0.661
10. COC(=O)[C@@]1(Cc2ccc(OC)cc2)[C@H]2c3cc(C(=O)N4CCCC4)n(Cc4cccc5ccccc45)c3C[C@H]2CN1C(=O)c1ccccc1  0.716
11. OCCCC1=CC(c2ccc(CN3CCCC3)cc2)N(Cc2sc3ccccc3c2Cl)CC1 (stereo unspecified)  0.827
12. C=CC[C@@]1(C(=O)N2CCOCC2)N=C(c2ccc(OCCCO)cc2)O[C@@H]1c1ccccc1CN=[N+]=[N-]  0.943
13. C=CCC(OC(C)=O)[C@@H]1[C@@H](N(Cc2cc3ccccc3o2)C(=O)Cc2ccc(F)cc2)c2cc(OCCCO)ccc2N1C(=O)c1ccc2ccccc2c1 (stereo partly specified)  1.29
14. CC(C)(C)OC(=O)CC[C@@]1(C(=O)NCc2ccccc2)N=C(c2ccc(OCCCO)cc2)O[C@@H]1c1ccccc1N=[N+]=[N-]  2.1
15. COCCOC(=O)N1C(=O)[C@@]2(c3cc(C#CCC(C(=O)OC)C(=O)OC)ccc31)[C@H](C(=O)N1CCc3cc(OC)c(OC)cc3C1)[C@H]1C(=O)O[C@H](c3ccccc3)[C@H](c3ccccc3)N1[C@@H]2c1ccc(OCCO)cc1  2.16
16. O=C1O[C@H](c2ccccc2)[C@H](c2ccccc2)N2[C@H]1[C@@H](C(=O)N1CCN(c3ncccn3)CC1)[C@]1(C(=O)Nc3ccc(C#CC4(O)CCCCCC4)cc31)[C@H]2c1ccc(OCCO)cc1  2.81
